High-throughput results: PubChem, National Center for Advancing Translational Sciences (NCATS)
rTrxR1 inhibitor: blocks rat thioredoxin reductase 1 | O89049 | recombinant rTrxR1, NADPH fluorescence consumption, selenite substrate | Potency, µM (top dose mostly 114 µM), without a hit: at the top dose activity change, negative = inhibition, actives largely listed as inhibitors | 390,000 compounds, 1% hits | AID 588453; further: potency means the concentration at half of the fitted maximal effect; on the % scale 0 is the no-effect control and ±100 the full control effect; nearly all actives have a fitted effect of over 65% in size
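Rat TrxR1 (90 nM in the dispensed reagent) was pre-reduced with 400 uM NADPH for 5 min at room temperature, then incubated with compound for 15 min. After 400 uM selenite was added, NADPH fluorescence (Ex 340/Em 450 nm) was followed for 8 min.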
IDH1 R132H inh: inhibitors of human mutant IDH1 R132H; O75874; IDH1-R132H enzyme, NADPH consumption, diaphorase/resazurin fluorescence; Potency, µM (doses to about 76.6 µM), for inactives: at the top dose activity change, negative = inhibition, hits mostly inhibitors; 390,000 compounds, 0.093% hits; further: potency means the concentration at half of the fitted maximal effect; on the % scale 0 is the no-effect control and ±100 the full control effect; nearly all actives have a fitted effect of over 65% in size
Target sequence (O75874 whole entry R132H, stated change not applied): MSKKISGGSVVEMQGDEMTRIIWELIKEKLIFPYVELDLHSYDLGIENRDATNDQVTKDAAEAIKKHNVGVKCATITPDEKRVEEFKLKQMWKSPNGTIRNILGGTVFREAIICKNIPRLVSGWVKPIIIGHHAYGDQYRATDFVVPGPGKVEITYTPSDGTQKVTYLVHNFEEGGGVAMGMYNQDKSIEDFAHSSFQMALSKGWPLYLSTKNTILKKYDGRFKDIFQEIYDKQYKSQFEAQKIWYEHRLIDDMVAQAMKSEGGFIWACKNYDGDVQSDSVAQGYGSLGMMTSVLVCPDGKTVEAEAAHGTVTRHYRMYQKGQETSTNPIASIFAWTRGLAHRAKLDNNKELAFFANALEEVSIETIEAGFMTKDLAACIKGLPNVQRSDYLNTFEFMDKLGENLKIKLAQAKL
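IDH1-R132H (0.5 ug/mL dispensed) in pH 7.5 Tris buffer was preincubated 30 min with compound, then given a substrate mix of 0.016 mM NADPH and 2 mM alpha-KG for 80 min at room temperature; remaining NADPH was read by diaphorase/resazurin fluorescence.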
BRCA1 expr act: activators of BRCA1 expression. MCF7-BRCA1-FFLuc reporter, luminescence, 48 h; response scale: scaled: vehicle 0%, 10 µM genistein 100%. Potency, µM (titrated, usually from 46.1 µM), for inactives: top-dose activation, actives largely listed as activators. 380,000 compounds, 1.1% hits. AID 624202; further: potency means the concentration at half of the fitted maximal effect; nearly all actives have a fitted effect of over 80% in size
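Reporter cells (MCF7, BRCA1 promoter-firefly luciferase) received library compounds across a concentration series for 48 h. End-point luminescence was measured and concentration-effect curves derived after normalization.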
Giardia killer: Giardia lamblia killing. 340,000 compounds, 0.15% hits. Giardia lamblia trophozoite viability. activity change, % at 7.66 µM, hits read low; in the data active means activity change below about -80%; inconclusive means between about -30% and that limit;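 further: parasites exposed to compound for two days anaerobically before the ATP read; on the % scale 0 is the no-effect control and ±100 the full control effect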
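Media and compound were dispensed first, then trophozoites at 100 cells/well; plates sat 48 hrs at 37 deg C without oxygen before ATP luminescence reagent was added and read after 15-30 min at room temperature.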
IL-2 act: activates IL-2 in a cell-based reporter assay; IL-2 activation reporter assay, cell-based qHTS; stimulated with anti-CD3/CD4/CD28 beads; in transgenic mouse T cells; activation, % (series mostly up to about 46 µM); 360,000 compounds, 0.065% hits; in the data active means activation above about 50%; inconclusive means mostly about 30% to 49%; further: 0% is about no effect
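Unstimulated transgenic mouse T cells preincubated 60 min with compound, then stimulated with anti-CD3/anti-CD4-coated beads plus anti-CD28 for 18 h at 37 degrees C. IL-2 response read as EGFP and DsRed fluorescence by plate cytometry.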
TrxR1 substrate: is turned over as a substrate by rat TrxR1; 390,000 compounds, 0.01% hits; purified TrxR1 substrate turnover, NADPH consumption readout; AID 588456; Potency, µM (titrated, usually from 114 µM), inactives show at the highest dose activity change, negative = substrate turnover; O89049; further: potency means the concentration at half of the fitted maximal effect; on the % scale 0 is the no-effect control and ±100 the full control effect; nearly all actives have a fitted effect of over 50% in size
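Rat TrxR1, dispensed at 90 nM, was prereduced with 400 uM NADPH (final) for 5 min at ~22 deg C, then incubated with compound 15 min before 400 uM selenite. A first-read NADPH fluorescence drop versus no-compound background flagged substrates.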
* = called active by the depositor; i = inactive; ? = inconclusive; nt = no result shown; [ ] = remark or other dose. Hits are enriched below; roughly 2.2% of the tested compounds scored in any of these assays. Unless noted, the call rests on the fitted dose curve; in most records, active means well fitted curve in the direction sought with a large enough effect; inconclusive means small, poorly fitted or top-dose-only effect, or another doubt; inactive means no such curve, though single readings can be large; an effect the other way counts as inactive or inconclusive.

SMILES	rTrxR1 inhibitor	IDH1 R132H inh	BRCA1 expr act	Giardia killer	IL-2 act	TrxR1 substrate
Nc1ccc(-c2nnn(Cc3ccccc3)n2)cc1	19.9%	-9.2%	67.3%	6.7	-0.4	0.2%
COc1ccc(-c2cc3ccc(O)cc3oc2=O)cc1	200.1%	-1.0%	?	?	2.4	290.5%
CCC1CCCCN1C(=O)c1ccc2nc(Cc3ccc(OC)cc3)oc2c1 (configuration not stated)	-6.7%	0.6%	11.2µM*	-6.6	-1.6	-3.2%
COc1ccc(CCNC(=O)CCCn2c(=O)c3ccccc3n(Cc3ccccc3)c2=O)cc1OC	12.5%	11.1%	-17.2%	nt	nt	-1.0%
O=C(N/N=C\c1ccc(Cl)s1)C1COc2ccccc2O1 (configuration not stated)	19.5%	-0.3%	-20.0%	8.0	-0.6	0.4%
CCN(CC)CCCNc1ccc2ncn3c4ccc(O)cc4c(=O)c1c23	9.2%[11.4 µM]	7.8%	-78.9%	-8.4	123.5*	-11.0%[57.1 µM]
COc1cc(O)c2c(=O)c(-c3ccc(O[C@@H]4O[C@H](CO)[C@@H](O)[C@H](O)[C@H]4O)cc3)coc2c1	5.6%[57.1 µM]	-1.0%	2µM*	-7.5	9.1	6.5%[57.1 µM]
Cn1cccc1C(=O)NNC(=O)COc1ccccc1F	14.0%	-7.4%	12.6µM*	-7.2	-0.8	7.9%
COc1cccc(-c2nnc3sc(-c4ccco4)nn23)c1	-13.6%	-1.0%	8.91µM*	-9.9	-1.9	-5.3%
O=C(Cc1ccc2c(c1)OCO2)NN=Cc1ccc([N+](=O)[O-])o1	-65.0%	1.2%	-84.9%	-102.4*	0.4	-11.9%
Cc1ccc(Cn2c(/C=C/c3ccco3)nc3ccccc32)cc1	6.7%	2.8%	-49.4%	4.3	-0.7	-1.8%
COC(=O)Cc1c(C)c2ccc3c(c2oc1=O)CN(Cc1ccccc1OC)CO3	39.8µM*	13.1%	nt	nt	nt	i
Cc1ccc(N2C(=O)CS/C2=C(\C(Cl)=C(Cl)Cl)[N+](=O)[O-])cc1	31.6µM*	-5.2%	-1.1%	-15.9	0.3	0.0%
O=C(Nc1ccccc1)Nc1ccc(-n2ccc(C(F)(F)F)n2)cc1	-10.8%	-9.6%	3.55µM*	11.6	-0.7	-8.0%
O=[N+]([O-])c1ccc(/C=[N+](\[O-])[C@@H]2CCCC[C@@H]2/[N+]([O-])=C/c2ccc([N+](=O)[O-])o2)o1	?	2.0%	-93.3%	-82.2*	-4.4	10.6%[57.1 µM]
Cc1ccc(C(=O)NCC(c2ccco2)S(=O)(=O)c2ccccc2)cc1C (configuration not stated)	11.4%[57.1 µM]	-3.5%	nt	nt	nt	0.9%[57.1 µM]
COc1ccc(-n2sc3ccccc3c2=O)cc1	nt	-5.5%	11.9%	nt	-3.7	nt
O=C(Nc1cccc(C(F)(F)F)c1)c1ccc2nc(-c3ccco3)c(-c3ccco3)nc2c1	5.01µM*	-4.9%	-35.6%	-2.3	-1.1	-5.4%
O=C(/C=C/c1cccc(Cl)c1)c1ccc([N+](=O)[O-])o1	1.58µM*	?	-81.4%	-1.5	-0.4	-2.4%
CCN(CC)C(=O)Cn1c(C)c(/C=C/c2cc[n+](C)cc2)c2ccccc21	-15.7%	-4.3%	-26.3%	7.0	114.7*	-20.1%
CCCCOCc1cc(CN2CCN(c3cccc(Cl)c3)CC2)c(O)c2ncccc12	21.1%	nt	nt	nt	nt	10.5%
O=C(COC(=O)CNC(=O)c1ccccc1)Nc1nc(-c2ccccc2)cs1	4.4%[57.1 µM]	3.4%	6.31µM*	8.2	-2.7	-9.5%[57.1 µM]
CCOC(=O)c1ccc(-n2ncc(C(=O)OCC)c2N)cc1	9.1%[57.1 µM]	8.5%	3.0%	-21.9	-0.4	-6.1%[57.1 µM]
NC(=O)c1ccsc1NC(=O)c1ccc(S(=O)(=O)N2CCCC2)cc1	16.3%	-11.2%	12.6µM*	6.0	-0.1	-0.4%
Cn1ncc([N+](=O)[O-])c1C(=O)Nc1ccc(-c2nc3ccccc3[nH]2)cc1	5.8%	2.7%	?	-9.2	-2.6	-4.7%
Cc1cc(C)nc(NC(=O)c2ccc([N+](=O)[O-])o2)n1	-24.2%	4.2%	-41.4%	?	2.6	-9.8%
CCNc1ccccc1CP(=O)(c1ccccc1)c1ccccc1O (configuration not stated)	50.1µM*	12.9%	-5.5%	24.6	-0.4	-11.1%
O=C(Nc1ccc2c(c1)OCCO2)c1cnc2n(c1=O)CCS2	-1.9%	7.1%	7.08µM*	5.2	1.3	-9.1%
Cc1cc(C)n(-c2nnc3c4ccccc4n(C)c3n2)n1	0.6%	-7.1%	1.41µM*	6.0	4.4	-9.3%
